Compound activity from PubChem.
TRHR PAM: allosterically enhances the human TRH receptor. enhancement, % at 2 µM. 360,000 compounds, 0.66% hits. TRHR cells, fluo-8 calcium fluorescence, EC20 TRH enhancement. P34981; in the data active means enhancement above about 30%
Target sequence (P34981 whole entry, looked up): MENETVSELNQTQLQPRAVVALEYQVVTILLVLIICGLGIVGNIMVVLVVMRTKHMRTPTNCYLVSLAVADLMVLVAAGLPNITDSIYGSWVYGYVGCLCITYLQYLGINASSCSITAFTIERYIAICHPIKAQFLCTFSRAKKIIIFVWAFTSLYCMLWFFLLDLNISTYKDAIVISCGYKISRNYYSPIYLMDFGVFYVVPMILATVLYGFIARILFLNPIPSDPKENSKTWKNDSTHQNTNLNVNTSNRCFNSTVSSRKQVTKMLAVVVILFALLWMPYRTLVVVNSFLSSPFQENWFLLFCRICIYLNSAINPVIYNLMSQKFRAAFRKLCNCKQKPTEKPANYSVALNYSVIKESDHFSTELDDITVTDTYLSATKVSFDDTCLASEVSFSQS
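Enhancer read-out: after compound pinning and an initial kinetic agonist-mode read, an EC20 of TRH (10 nM final) was injected and fluo-8 calcium signal (Ex 480/Em 530) followed at 1 s/cycle for 100 cycles in TRHR-expressing cells.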
D1 potentiator: human D1 dopamine receptor positive modulation; 360,000 compounds, 0.036% hits; potentiation, % at 10 µM; AID 504651; P21728; HEK293 TREx D1 cells, calcium flux, dopamine EC20 potentiation; in the data active means potentiation above about 30%
D1 agonist: activates the human D1 dopamine receptor; P21728; HEK293 T-REx D1 cells, calcium flux, agonist mode; activation, % at 2 µM; 360,000 compounds, 1% hits; AID 504660
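Agonism was scored from calcium flux recorded over 180 s (1 read/s) after pintool compound addition, following a 10-cycle baseline. Cells were inducible force-coupled HEK293 TREx D1, plated overnight at 30 C and loaded with no-wash calcium dye.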
TRHR agonist: agonists of human TRH receptor | activation, % at 2 µM | TRHR cells, calcium flux fluo-8, FDSS agonist mode | AID 493084 | 360,000 compounds, 0.18% hits | P34981
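Steps: seed TRHR cells overnight; add fluo-8 no-wash Ca dye, RT 30 min–1.5 h; record 10 s baseline; pin-transfer compounds; monitor fluorescence 1 cycle/s for the agonist window. Calcium increases flag candidate agonists.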
D1 antag: blocks dopamine activation of the human D1 receptor; P21728; HEK293 TREx D1 cells, calcium flux, dopamine EC80; hits give low values; activity change, negative = inhibition, % at 10 µM; 360,000 compounds, 3.2% hits; AID 504652; in the data active means activity change below about -30%
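Tetracycline-induced HEK293 Trex D1 cells, force-coupled to calcium, dye-loaded; compounds added and read 180 s, then EC80 dopamine added and calcium flux tracked kinetically another 180 s.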
Of the large screens only hits and unclear results are named; the others gave an inactive call; ! = not active in a repeat. Compounds with a hit are over-represented: about 4.6% of the library has one in this group of screens. Unless noted, no stated cut-off is given here; in the data, active means activation above about 30%; inactive means the rest.

Cc1ccc(C(=O)NC(=S)Nc2ccc(CN3CCCCC3)cc2)c(C)c1	D1 antag -42
Cc1ccc2c(c1)c1c3n2CCN(C(=O)CCl)C3CCC1 (stereo unspecified)	D1 antag -45
COCc1c(C(=O)N/N=C/c2ccc(C)o2)nnn1-c1nonc1N	none (no result: D1 potentiator)
COc1ccc2ccccc2c1/C=N/NC(=O)c1ccc(C)nc1	none
CCOC(=O)Cn1c(=O)n(CC2CCCO2)c2nc(-c3ccc(C(C)C)cc3)nc(C(N)=O)c21 (stereo unspecified)	none
COc1cccc(N/C(SCc2ccccc2F)=C(/C#N)C(=O)NCc2cccs2)c1	D1 agonist 34, D1 antag -40
Cc1ccc2c(=O)cc(C(=O)Nc3c(C(=O)Nc4cccc(Cl)c4)oc4ccccc34)oc2c1	D1 antag -46
COCC(=O)O[C@]1(CCN(C)CCCc2nc3ccccc3[nH]2)CCc2cc(F)ccc2[C@@H]1C(C)C	D1 agonist 67
Cc1ccccc1Nc1nc(NCc2ccco2)c2ccccc2n1	D1 antag -36
Cc1cccc(NC(=O)Cn2cnc3sc(C)c(S(=O)(=O)N4CCC(C)CC4)c3c2=O)n1	none
C=CCN=C1N[C@@H](c2ccc(Br)cc2)C(C(=O)OC)=C(C)N1Cc1ccccc1	D1 agonist 31
COc1cc(OC)c(NS(=O)(=O)c2ccc3oc(=O)c4ncn(C)c4c3c2)cc1Cl	none
COC(=O)c1cccc(NC(=O)Nc2ccc(Cl)cc2)c1	D1 antag -35
CCCc1cc(C(=O)Nc2ccc(C(=O)c3ccccc3)cc2)n(C)n1	D1 antag -32
CN1/C(=C\C=Nc2ccc3ccccc3c2)C(C)(C)c2ccccc21	none
Cc1ccc(NC(=O)Cn2nc(C)c([N+](=O)[O-])c2C)cc1Cl	none
COc1cc(-c2noc(C)c2C(=O)NCCO)cc(OC)c1OC	none
Cc1[nH]c2ccc(-c3nnc(SCC(=O)c4ccc(F)cc4)o3)cc2c1C	D1 antag -40
CCC(CC)C(=O)N1CCN(Cc2nc3ccccc3c(=O)[nH]2)CC1	TRHR PAM 32
O=C(NN1C(=O)/C(=C/c2cccs2)SC1=S)c1cccnc1	none
COC(=O)c1ccccc1-n1c(CCC(=O)O)ccc1-c1ccccc1	none
CCc1cn(C2CC(O)C(CO)O2)c(=O)[nH]c1=O (stereo unspecified)	D1 antag -34.7
CCc1cc2c(COC(=O)c3cccc(S(C)(=O)=O)c3)cc(=O)oc2cc1O	none
CCCN(CCC)CCCNC(=O)C1CCN(c2nc3ccc(CC)cc3s2)CC1	D1 agonist 30, D1 antag -31
Cc1cc(OCC(=O)Nc2ccncc2)ccc1Cl	D1 antag -38
COc1ccc(/C=N/NC(=O)c2ccc(Br)cc2)cc1CN1CCOCC1	none
Cc1ncc(CN2CCC(C(=O)Nc3ccc(-n4cccn4)cc3)CC2)s1	TRHR PAM 30.3
COc1ccc(C(C)=O)cc1COC(=O)c1c(C)noc1C	D1 antag -43.7
COc1cccc(OC)c1C(=O)Nc1sc2c(c1C(N)=O)CCN(Cc1ccccc1)C2	none
COc1ccccc1/C=C/C(=O)/C=C/c1ccccc1O	D1 antag -34.1
Cc1ccc(NC(=O)C(C)c2cccc(C(=O)c3ccccc3)c2)cc1O (stereo unspecified)	D1 antag -31.6
CCOC(=O)c1c(C)[nH]c(C)c1S(=O)(=O)N(C)CC(=O)Nc1cc(C)ccc1OC	D1 antag -40
COc1cccc(/C=C/C(=O)OCC(=O)NCC2CCCO2)c1 (stereo unspecified)	none
Cc1cnc(CN(C)C(=O)c2ccc3oc(Cc4ccc(Cl)cc4)nc3c2)[nH]1	none
O=C1NC(=O)/C(=C/c2ccc(-c3cc(C(=O)O)ccc3Cl)o2)S1	D1 antag -45
COc1ccc(NC(=O)N2CCCC2C(=O)Nc2ccccc2F)cc1 (stereo unspecified)	none
O=C(NC1CCCC1)C(c1cccs1)N(C(=O)c1ccco1)c1ccc2c(c1)OCO2 (stereo unspecified)	none
COC(=O)C1=C(C)N(Cc2ccccc2)C(=NCC(C)C)N[C@H]1c1ccccc1	D1 agonist 40!
CCOc1cc(C(=O)N2CCn3c4c(c5cc(C)ccc53)CCCC42)cc(OCC)c1OCC (stereo unspecified)	none
Cc1ccc(C2C=C(c3ccccc3OC(F)F)Nc3ncnn32)cc1 (stereo unspecified)	none
O=C(Nc1ccc([N+](=O)[O-])cc1)Nc1nc(-c2ccc(Cl)s2)cs1	D1 antag -47
CN(C)CCNC(=O)C(=O)NCC(c1ccc2c(c1)OCO2)N1CCN(c2ccc(F)cc2)CC1 (stereo unspecified)	none
CCOc1ccc(CNC(=O)C2CCN(C(=O)N3CC(C)Oc4ccccc43)CC2)cc1 (stereo unspecified)	D1 antag -38.0
O=C(c1cc([N+](=O)[O-])ccc1N1CCOCC1)N1CCOCC1	D1 antag -42
COc1ccc(-[n+]2c(C)cc(/C=C3\Sc4ccccc4N3C)cc2C)cc1	TRHR PAM 66, D1 agonist 78, TRHR agonist 73
C=CCn1c(N)cc(=O)nc1SC(C)C(=O)Nc1ccc(C(=O)OCC)cc1 (stereo unspecified)	D1 antag -35
CCCOc1ccc(OCCCCNC(C)CC)cc1 (stereo unspecified)	D1 antag -54
CCOC(=O)c1cnc2c(-c3ccccc3)cnn2c1N	none
O=C(N/N=C/c1ccccc1F)c1cccc2ccccc12	none
COc1ccc(OCc2cccc(C(=O)Nc3ccc(CN4CCCCC4)cc3)c2)cc1	D1 agonist 48
CC1CN(c2ccc([N+](=O)[O-])c(NCCOc3ccc(Cl)cc3)c2)CC(C)N1 (stereo unspecified)	D1 agonist 39
CC1CCC(NC(=O)CN(C)S(=O)(=O)c2ccc3c(c2)CCC(=O)N3)CC1 (stereo unspecified)	D1 antag -31
COC(=O)c1c(C)[nH]c(C(=O)C(C)OC(=O)C2CC(=O)N(CCc3ccccc3)C2)c1C (stereo unspecified)	D1 antag -33
Cn1c(=O)oc2cc(S(=O)(=O)NCCC(=O)NCCc3ccccc3)ccc21	none
COc1ccc(-c2nc3ccc(NS(=O)(=O)c4ccccc4)cc3o2)cc1	none
Cc1ccc(CN2C(=O)/C(=C3\SC(N4CCOCC4)=NC3=O)c3cc(Br)ccc32)cc1	none
O=C1c2cccc3c(O)ccc(c23)C(=O)N1c1ccc(Cl)cc1	D1 agonist 470
Cc1cc(C)cc(NC(=O)c2nnn(Cc3cccc(Br)c3)c2N)c1	none
CCC(C)NCCOCCOc1ccc(Cl)c2ccccc12 (stereo unspecified)	D1 agonist 58, D1 antag -45
O=C(COc1ccccc1Cl)N(Cc1ccco1)C1CCS(=O)(=O)C1 (stereo unspecified)	none
O=C(Nc1ccc2c(c1)OCO2)c1cnn2c1NC(c1ccco1)CC2C(F)(F)F (stereo unspecified)	none
Cc1c(O)cc2c(c1O)C(=O)CC(c1ccc(O)cc1)O2 (stereo unspecified)	none
COc1cc(/C=C(\C#N)C(=O)c2ccc(O)c(O)c2)cc(I)c1O	D1 agonist 38
CCCCc1ccc(N/C(N)=N/c2nc(C)cc(C)n2)cc1	D1 agonist 64
COc1cccc(NC(=O)Nc2nc(SC(C)(C)C)ns2)c1	D1 antag -40
O=C(NCCNC1CCC(c2ccccc2)CC1)c1ccc(F)cc1 (stereo unspecified)	D1 agonist 52, D1 antag -37
Fc1ccccc1Nc1nc2ccccc2n2nnnc12	none
